Data as given in PubChem BioAssay (NCI).
The panel holds about 83,000 compounds, 20% with a hit somewhere; the sample as a whole holds those more often.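 Growth was measured after 48 h exposure to one concentration of compound in 96-well plates. Values under 10 count as active.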 Activity calls are given as the source filed them.

Key:
Test in all cases: NCI-60 one-dose screen, 48 h (100 = growth as untreated, 0 = no growth, -100 = all killed)
Conditions in all cases: 10 µM unless noted
SK-MEL-2 melanoma = tested on: SK-MEL-2 melanoma
EKVX NSCLC = tested on: EKVX NSCLC
SN12C renal = tested on: SN12C renal
UO-31 renal = tested on: UO-31 renal
TK-10 renal = tested on: TK-10 renal
ACHN renal = tested on: ACHN renal
CAKI-1 renal = tested on: CAKI-1 renal
A498 renal = tested on: A498 renal
CCRF-CEM leukemia = tested on: CCRF-CEM leukemia
MOLT-4 leukemia = tested on: MOLT-4 leukemia

Measured: growth

COc1cccc(-c2ccc(/C=N/NC(=O)c3[nH]c4ccc(Br)cc4c3-c3ccccc3)s2)c1
inactive: EKVX NSCLC 17.9% | UO-31 renal 19.9% | A498 renal 63.2% | CCRF-CEM leukemia 16%
active: SK-MEL-2 melanoma -3.93% | SN12C renal 0.265% | TK-10 renal 8.47% | ACHN renal 7.04% | CAKI-1 renal 9.77% | MOLT-4 leukemia 6.82%

COc1ccc2c(c1)c(-c1cc(N)n3nc(-c4c[nH]c5ccccc45)cc3n1)cn2C
active: SK-MEL-2 melanoma -65.4% | EKVX NSCLC -79.6% | SN12C renal -81% | UO-31 renal -71.1% | TK-10 renal -92.5% | ACHN renal -79.6% | CAKI-1 renal -70.2% | A498 renal -57.8% | CCRF-CEM leukemia -25.1% | MOLT-4 leukemia -1.51%

COc1c(B(O)O)cccc1-c1nc2ccc3cn[nH]c3c2c2c1CCCC2
inactive: SK-MEL-2 melanoma 108% | EKVX NSCLC 49.3% | SN12C renal 50.6% | UO-31 renal 23.6% | TK-10 renal 12% | ACHN renal 27.3% | CCRF-CEM leukemia 39.6% | MOLT-4 leukemia 47.7%
active: CAKI-1 renal -11.3% | A498 renal -2.36%

Nc1cc(-c2c[nH]c3ccc(Cl)cc23)nc2cc(-c3c[nH]c4ccccc34)nn12
active: SK-MEL-2 melanoma -45.8% | EKVX NSCLC -23.7% | SN12C renal 6.54% | UO-31 renal -4.79% | TK-10 renal -7.78% | ACHN renal 0.126% | CAKI-1 renal -19.1% | A498 renal -14% | CCRF-CEM leukemia -16.6% | MOLT-4 leukemia -27.4%

O=C(Nc1ccc(-c2ccc3c(c2)NC(=O)/C3=C\c2ccc[nH]2)cc1)Nc1ccc(Cl)c(Cl)c1
inactive: SK-MEL-2 melanoma 88.9% | EKVX NSCLC 46.5% | SN12C renal 68.7% | UO-31 renal 54.9% | TK-10 renal 77.6% | ACHN renal 53.7% | CAKI-1 renal 39.1% | A498 renal 101% | CCRF-CEM leukemia 33.1% | MOLT-4 leukemia 33.5%

CCOC(=O)c1ccc(NC(=S)NC(=O)c2ccc(NC(=O)C(C)C)cc2OC)cc1
inactive: SK-MEL-2 melanoma 48.5% | EKVX NSCLC 36.1% | SN12C renal 73.8% | UO-31 renal 51.7% | TK-10 renal 85.7% | ACHN renal 64.6% | CAKI-1 renal 53.7% | A498 renal 86.7%
active: CCRF-CEM leukemia 9.79% | MOLT-4 leukemia -60.3%

Cn1cc(-c2cc(N)n3nc(-c4c[nH]c5ccccc45)cc3n2)c2cc(Br)ccc21
active: SK-MEL-2 melanoma -65.4% | EKVX NSCLC -86.5% | SN12C renal -78.8% | UO-31 renal -82.3% | TK-10 renal -94.6% | ACHN renal -87.7% | CAKI-1 renal -87.3% | A498 renal -92.5% | CCRF-CEM leukemia -22.9% | MOLT-4 leukemia 7.68%

O=C(CSc1nc2ccccc2c(=O)[nH]1)NNC(=O)c1ccccc1Cl
inactive: SK-MEL-2 melanoma 105% | EKVX NSCLC 109% | SN12C renal 112% | UO-31 renal 91.2% | TK-10 renal 105% | ACHN renal 112% | CAKI-1 renal 90.4% | A498 renal 100% | CCRF-CEM leukemia 120% | MOLT-4 leukemia 111%

CC(C)C[C@H](NC(=O)[C@@H]1CCCCCCCCCCC(=O)N[C@@H](CC(=O)N2CCC[C@@H]2C2CCCC2)C(=O)N1)B(O)O
inactive: CCRF-CEM leukemia 44%
active: SK-MEL-2 melanoma -70.6% | EKVX NSCLC -39.2% | SN12C renal -88.9% | UO-31 renal -66.8% | TK-10 renal 0.691% | ACHN renal 3.27% | CAKI-1 renal 7.24% | A498 renal -87.2% | MOLT-4 leukemia -19.9%

COc1ccc2[nH]c(=O)c(CSc3ccccc3Nc3nccc(-c4ccc5c(c4)OCO5)n3)cc2c1
inactive: SK-MEL-2 melanoma 95.6% | EKVX NSCLC 88% | SN12C renal 89.4% | UO-31 renal 75.8% | TK-10 renal 99.7% | ACHN renal 90.4% | CAKI-1 renal 68.5% | A498 renal 107% | CCRF-CEM leukemia 69.8% | MOLT-4 leukemia 50.1%

Cc1ccccc1Nc1nnc(-c2c[nH]c3ccccc23)o1
inactive: EKVX NSCLC 20.1% | SN12C renal 33.8% | UO-31 renal 33.8% | TK-10 renal 60.2% | ACHN renal 39.5% | CAKI-1 renal 29.4% | A498 renal 101% | CCRF-CEM leukemia 10.5%
active: SK-MEL-2 melanoma -10.8% | MOLT-4 leukemia 9.88%

O=C(NC(=S)N1CCN(c2ncnc3c2cnn3-c2ccccc2)CC1)c1ccc(F)cc1
inactive: SK-MEL-2 melanoma 91.6% | EKVX NSCLC 86.2% | SN12C renal 64.9% | UO-31 renal 74.4% | TK-10 renal 140% | ACHN renal 79.6% | CAKI-1 renal 84.8% | A498 renal 124% | CCRF-CEM leukemia 63.2% | MOLT-4 leukemia 45.2%

O=C(c1ccc(Cl)cc1)C1[C@H](c2ccccc2Cl)[C@@H](c2ccccc2)NC12C(=O)Nc1ccc(Cl)cc12 (stereo not given in full)
active: SK-MEL-2 melanoma -87.1% | EKVX NSCLC -23.5% | SN12C renal -90.4% | UO-31 renal -51.2% | TK-10 renal -0.422% | ACHN renal -26.1% | CAKI-1 renal -20.2% | A498 renal -40.7% | CCRF-CEM leukemia -6.99% | MOLT-4 leukemia -29.4%

CS(=O)(=O)c1ccc(-n2nc(C(=O)NCc3ccccc3)cc2-c2ccc(Cl)cc2)cc1
inactive: SK-MEL-2 melanoma 92.9% | EKVX NSCLC 68% | SN12C renal 80.8% | UO-31 renal 56.5% | TK-10 renal 104% | ACHN renal 91.3% | CAKI-1 renal 76.1% | A498 renal 124% | CCRF-CEM leukemia 58.6% | MOLT-4 leukemia 59.4%

COc1cc2cc(C(=O)N3C[C@@H](CCl)c4c3cc(OC(=O)N(CCC(=O)N3CCN(C)CC3)C3CCCCC3)c3ccccc43)[nH]c2c(OC)c1OC
active: SK-MEL-2 melanoma -82.4% | EKVX NSCLC -78.8% | SN12C renal -82.8% | UO-31 renal -73.2% | TK-10 renal -71.3% | ACHN renal -84.6% | CAKI-1 renal -79.1% | A498 renal -19.9% | CCRF-CEM leukemia -34.3% | MOLT-4 leukemia -19.8%

Cn1cc(-c2cc(N)n3nc(-c4c[nH]c5ccccc45)cc3n2)c2ccccc21
active: SK-MEL-2 melanoma -88.2% | EKVX NSCLC -96.1% | SN12C renal -85.5% | UO-31 renal -83.5% | TK-10 renal -93.4% | ACHN renal -100% | CAKI-1 renal -100% | A498 renal -90.4% | CCRF-CEM leukemia -20.6% | MOLT-4 leukemia 9.25%

COc1ccc(C(=O)c2c(N)c(C#N)cn2-c2ccc([N+](=O)[O-])cc2)cc1
inactive: SK-MEL-2 melanoma 108% | EKVX NSCLC 93.6% | SN12C renal 101% | UO-31 renal 90.1% | TK-10 renal 117% | ACHN renal 106% | CAKI-1 renal 85.4% | A498 renal 126% | CCRF-CEM leukemia 112% | MOLT-4 leukemia 105%

COc1cc(C=O)ccc1OC(=O)c1cc(-c2ccc(C)cc2)n(-c2ccc(S(C)(=O)=O)cc2)n1
inactive: SK-MEL-2 melanoma 108% | EKVX NSCLC 98.8% | SN12C renal 99.2% | UO-31 renal 85.6% | TK-10 renal 126% | ACHN renal 104% | CAKI-1 renal 93.5% | A498 renal 143% | CCRF-CEM leukemia 96.9% | MOLT-4 leukemia 91.4%

Fc1ccc(Nc2nnc(-c3c[nH]c4ccccc34)o2)cc1
inactive: SK-MEL-2 melanoma 96.7% | EKVX NSCLC 56.5% | SN12C renal 56.2% | UO-31 renal 44.4% | TK-10 renal 123% | ACHN renal 77.5% | CAKI-1 renal 67.8% | A498 renal 133% | CCRF-CEM leukemia 16.3% | MOLT-4 leukemia 29.6%

COC(=O)c1cc(C(C)=O)n2c3ccccc3c3ccccc3c12
inactive: SK-MEL-2 melanoma 99.2% | EKVX NSCLC 69.5% | SN12C renal 75.6% | UO-31 renal 38% | TK-10 renal 74.3% | ACHN renal 36.4% | CAKI-1 renal 44.5% | A498 renal 121% | CCRF-CEM leukemia 85.2% | MOLT-4 leukemia 73.3%

COc1ccc2c(c1)C(Sc1ccc(Br)cc1)c1c(nc(N)c(C#N)c1N)O2 (stereo not given)
inactive: SK-MEL-2 melanoma 94.3% | EKVX NSCLC 67% | SN12C renal 77.1% | UO-31 renal 43.7% | TK-10 renal 108% | ACHN renal 79.7% | CAKI-1 renal 80.3% | A498 renal 103% | MOLT-4 leukemia 55%
active: CCRF-CEM leukemia 9.55%

O=C1Nc2ccc(F)cc2/C1=C/C(=O)c1cc2ccccc2oc1=O
inactive: SK-MEL-2 melanoma 102% | EKVX NSCLC 90.3% | SN12C renal 104% | UO-31 renal 62.1% | TK-10 renal 161% | ACHN renal 62.5% | CAKI-1 renal 88.8% | A498 renal 128% | CCRF-CEM leukemia 39.6% | MOLT-4 leukemia 65%

CS(=O)(=O)Nc1cc(-c2ccc3ncnc(Nc4ccc(OCc5cccnc5)c(Cl)c4)c3c2)cnc1Cl
active: SK-MEL-2 melanoma -76.7% | EKVX NSCLC -24.4% | SN12C renal 8.19% | TK-10 renal -27% | CAKI-1 renal 1.71% | A498 renal -25.6% | MOLT-4 leukemia -50.6%
inactive: UO-31 renal 23.2% | ACHN renal 32% | CCRF-CEM leukemia 11%

O=c1[nH]c2ccccc2cc1CSc1ccccc1Nc1nccc(-c2ccc3c(c2)OCO3)n1
inactive: SK-MEL-2 melanoma 96.7% | EKVX NSCLC 86.6% | SN12C renal 57% | UO-31 renal 77.6% | TK-10 renal 107% | ACHN renal 51.6% | CAKI-1 renal 16% | A498 renal 126% | CCRF-CEM leukemia 101% | MOLT-4 leukemia 93.6%

Cn1cc(-c2cc(N)n3nc(-c4c[nH]c5ccc(Cl)cc45)cc3n2)c2cccnc21
active: EKVX NSCLC -71.9% | SN12C renal -80% | UO-31 renal -77.5% | TK-10 renal -85.9% | ACHN renal -98.8% | CAKI-1 renal -62.3% | A498 renal -79.7% | CCRF-CEM leukemia -34.8% | MOLT-4 leukemia -37.8%
inactive: SK-MEL-2 melanoma 81%

COc1ccc(C2=Nc3c(N)nc(N)nc3NC(c3ccc(Oc4nc(Nc5ccc(F)cc5)nc(N(C)C)n4)c(OC)c3)C2)cc1 (stereo not given)
inactive: SK-MEL-2 melanoma 92.4% | EKVX NSCLC 67.2% | SN12C renal 90.2% | UO-31 renal 52.5% | TK-10 renal 86.4% | ACHN renal 99% | CAKI-1 renal 58% | A498 renal 68.9% | CCRF-CEM leukemia 50.1% | MOLT-4 leukemia 18.4%
